Many of the other results were omitted from the sample, so hits are more common in it than they were.
LASV entry inh: qHTS for Inhibitors of binding or entry into cells for Lassa Virus; Lassa virus pseudotype entry inhibition, cell reporter; Potency, µM (titrated, usually from 37.9 µM), usual class: inhibitors; AID 540256, 2011; hit rate 1.2% among 300,000; calls by dose curve; tested in HEK293 cells; also: nearly all actives have a fitted effect of over 50% in size
CHX counter: Cycloheximide Counterscreen for Small Molecule Inhibitors of Shiga Toxin; AID 2314, 2010; hit rate 12% among 300,000; max response, %; cell reporter, cycloheximide protein synthesis inhibition counterscreen; in the data active = max response mostly above about 13%, no sharp cut-off; inactive = mostly below about 14%; also: read at 38.3 µM for the half of the compounds with a filed dose
Vaccinia mCherry: qHTS for Stage-Specific Inhibitors of Vaccinia Orthopoxvirus: mCherry Reporter Primary qHTS; Vaccinia virus mCherry reporter infection, fluorescence; hit rate 0.63% among 310,000; Potency, µM (doses to about 36.5 µM), most hits filed as inhibitors; calls by dose curve; tested in A549 cells; also: nearly all actives have a fitted effect of over 35% in size
Vaccinia Venus: qHTS for Stage-Specific Inhibitors of Vaccinia Orthopoxvirus: Venus Reporter Primary qHTS | Vaccinia virus Venus reporter expression, fluorescence | Potency, µM (doses to about 36.5 µM), actives largely listed as inhibitors | hit rate 0.46% among 330,000 | AID 720580, 2013; calls by dose curve; tested in A549 cells; also: nearly all actives have a fitted effect of over 30% in size
Shiga toxin inh: A qHTS for Small Molecule Inhibitors of Shiga Toxin | Vero cells, Shiga toxin protein synthesis inhibition reporter | inhibition, % at 38.7 µM | hit rate 9.2% among 290,000; in the data active = inhibition mostly above about 28%, no sharp cut-off; inactive = mostly below about 43%
Marburg entry inh: qHTS for inhibitors of binding or entry into cells for Marburg Virus; Marburg virus pseudotyped entry inhibition, cell reporter; Potency, µM (top dose mostly 37.8 µM), hits mostly inhibitors; hit rate 1.8% among 300,000; AID 540276, 2011; calls by dose curve; tested in HEK293 cells
Of the large screens only hits and unclear results are named; the others gave an inactive call.

CCOC(=O)c1cc(-c2ccc(C)cc2)n(CCC(=O)Nc2cc(Cl)ccc2C)c1C	Marburg entry inh inconclusive (no result: LASV entry inh, CHX counter, Shiga toxin inh)
O=C(c1cccnc1)C1CCCN(Cc2ccc3c(c2)CN(C(=O)c2cccs2)CCO3)C1 (stereo unspecified)	none (no result: LASV entry inh, CHX counter, Shiga toxin inh, Marburg entry inh)
CN(C)C(=O)c1nnsc1Sc1ccc(Cl)cc1	CHX counter 26, Shiga toxin inh 51, Marburg entry inh inconclusive
COc1ccc(-n2c(-c3ccc(C)cc3)nc3ccccc3c2=O)cc1	CHX counter 31.6, Shiga toxin inh 58.5
COc1cccc(C2=NN(S(C)(=O)=O)C(c3cn(-c4ccccc4)nc3-c3cccs3)C2)c1 (stereo unspecified)	none (no result: CHX counter, Shiga toxin inh)
COCCNC(=O)/C(C#N)=C/c1ccc2c(c1)OCO2	CHX counter 19.1, Shiga toxin inh 41.4
COc1cccc(-c2cc(C(=O)N3CCN(S(=O)(=O)c4ccc(Br)cc4)CC3)[nH]n2)c1	none
Fc1c(F)c(F)c(CSc2nc3ccccc3[nH]2)c(F)c1F	CHX counter 25, Shiga toxin inh 71 (no result: Vaccinia mCherry, Vaccinia Venus)
O=C(NCCO)c1ccc2c3n(nc2c1)-c1ccc(Cl)cc1CO3	CHX counter 54, Shiga toxin inh 79 (no result: LASV entry inh, Marburg entry inh)
NC(=O)C1=C[C@H](c2ccc(Br)cc2)C[C@H](OCc2ccc(CO)cc2)O1	CHX counter 25, Shiga toxin inh 56 (no result: LASV entry inh, Marburg entry inh)
Cc1cc(C)c(NC(=O)C2CCCCN2C)c(C)c1 (stereo unspecified)	none
S=C(c1ccc(-c2ccccc2Cl)o1)N1CCOCC1	CHX counter 24, Shiga toxin inh 93
Cc1cc2c(c(-c3cnccn3)c1)OC(CNC(=O)c1cc(Cl)ccc1F)C2 (stereo unspecified)	none (no result: LASV entry inh, CHX counter, Shiga toxin inh, Marburg entry inh)
O=C(Nc1ccccc1)c1ccc(CSc2ccccn2)cc1	LASV entry inh inconclusive, CHX counter 36, Shiga toxin inh 63, Marburg entry inh inconclusive
O=C(CNC(=O)c1ccc(Cl)cc1)N/N=C/c1cccnc1	none
COc1ccc(N2CC(C(=O)N3CCc4ccccc43)CC2=O)cc1 (stereo unspecified)	none (no result: CHX counter, Shiga toxin inh)
O=C(CCSc1nnc(-c2ccccc2)o1)N1CCOCC1	Marburg entry inh inconclusive
Cc1ccc(-c2nn(C)c(=O)c3ccccc23)cc1S(=O)(=O)NCCN(C)C	Marburg entry inh 11µM
O=C(OCC(=O)N(CCc1ccccc1)Cc1ccccc1)c1ccccc1NCCO	none (no result: LASV entry inh, Vaccinia mCherry, Vaccinia Venus, Marburg entry inh)
C/C(=N\Nc1nccnc1Cl)c1ccc([N+](=O)[O-])cc1	CHX counter 41, Shiga toxin inh 66
CC(C(=O)NCc1ccco1)n1cc(C(=O)c2ccco2)c2ccccc21 (stereo unspecified)	CHX counter 15 (no result: Vaccinia mCherry)
Cc1sc(NC(=O)c2c(F)cccc2F)nc1-c1ccccc1	LASV entry inh inconclusive, Vaccinia mCherry inconclusive, Marburg entry inh inconclusive
Cn1cc(/C=C2/SC(=O)N(c3ccccc3)C2=O)c2ccccc21	CHX counter 25, Marburg entry inh inconclusive
Cc1ccc(C(=O)O/N=C(\N)c2cccc([N+](=O)[O-])c2)cc1	LASV entry inh inconclusive, CHX counter 39, Shiga toxin inh 69 (no result: Vaccinia mCherry, Vaccinia Venus)
C=CCOc1ccc(/C=C2\SC(=Nc3cccnc3)NC2=O)cc1	LASV entry inh 3.55µM, CHX counter 10.3, Marburg entry inh inconclusive
CC(=O)Nc1ccc(NC(=O)CSc2nccn2Cc2ccccc2)cc1	none (no result: Vaccinia mCherry, Vaccinia Venus)
Cc1ccc(Cl)cc1NC(=O)C1CCCN(S(=O)(=O)c2cccc3cccnc23)C1 (stereo unspecified)	Marburg entry inh inconclusive (no result: CHX counter, Shiga toxin inh)
CC1=C(C(=O)OC2CCCC2)C(c2ccc(Cl)cc2)CC(=O)N1 (stereo unspecified)	Marburg entry inh inconclusive (no result: CHX counter, Shiga toxin inh)
COc1ccc(NC(=O)c2nc(C)c(C3(C)CC(c4ccccc4)=NO3)s2)cc1 (stereo unspecified)	Vaccinia Venus inconclusive (no result: LASV entry inh, Marburg entry inh)
O=C(Nc1cc(Cl)ccc1Cl)c1ccc2c(c1)N(Cc1cccc(Cl)c1)C(=O)c1ccccc1S2=O (stereo unspecified)	none (no result: CHX counter, Shiga toxin inh, Marburg entry inh)
CC(=O)c1sc2nc(C)c3c(c2c1N)CCCC3	CHX counter 20.8
CCC(=O)NCCc1nc2cc(NC(=O)COc3ccccc3)ccc2n1C	CHX counter 29.2, Shiga toxin inh 78.0
O=[N+]([O-])c1ccc(/C=C/c2ccnc3ccccc23)cc1	none (no result: LASV entry inh, CHX counter, Shiga toxin inh, Marburg entry inh)
C=CCn1cccc(C(=O)Nc2ccc(N(C)C)cc2)c1=O	CHX counter 39, Shiga toxin inh 90 (no result: LASV entry inh, Vaccinia mCherry, Vaccinia Venus, Marburg entry inh)
CC(=O)Nc1cccc(-c2ccnc3c2CC(C)(C(=O)Nc2ccc4c(c2)OCO4)O3)c1 (stereo unspecified)	Vaccinia Venus inconclusive (no result: LASV entry inh, CHX counter, Shiga toxin inh, Marburg entry inh)
COc1ccc2c(c1)C(c1ccc(N3CCOCC3)cc1)=NNC(c1cccnc1)=N2	none
Cc1ccc(C)c(N2CCN(CCCNC(=O)Cn3c(-c4cccs4)cc4ccccc43)CC2)c1	LASV entry inh inconclusive (no result: CHX counter, Shiga toxin inh, Marburg entry inh)
CC(=O)N1CCC(=NNC(=O)c2cccs2)CC1	CHX counter 55.2, Shiga toxin inh active, Marburg entry inh inconclusive
S=C(Nc1ccc(Oc2ccccc2)cc1)NC1CCCCCC1	LASV entry inh inconclusive, Vaccinia mCherry inconclusive, Vaccinia Venus inconclusive, Marburg entry inh inconclusive
O=C(O)C1CCCN(C(=O)c2cccc3ccccc23)C1 (stereo unspecified)	none
